For 17 sequences, PBM binding z-score results are on record in the supplement of paper PMC6555819.

Common to all, as to assay: PBM binding z-score (relative to random genomic background probes); higher = stronger binding; sequences stand for … in GC…GCGATTGACAGCGTAGAATGAAGG
Assay [1] relates to RARb homodimer (NR concentration 270 nM). In a few lines: (§1)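 Binding z-scores take random background probes as their reference. They come from custom Agilent 4×180K protein-binding microarrays incubated 1 h with ligand-free nuclear receptor dimers, with antibodies against each partner (one per run) detecting binding. Scanned fluorescence was regression-normalized.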
Assay [2] relates to RARg:RXRa (NR concentration 270 nM, RXRa partner concentration 90 nM). In a few lines: as §1
Assay [3] concerns RARg homodimer (NR concentration 270 nM). In a few lines: as §1
For assay [4], the system named is RXRa DBDmut IVT, anti-RXR (DBD mutation: RXRa K156A/R161A, NR concentration 90 nM). In a few lines: as §1
For assay [5], the system named is RXRa homodimer (NR concentration 180 nM). In a few lines: as §1
Assay [6] relates to THRa:RXRa (NR concentration 90 nM, RXRa partner concentration 90 nM). In a few lines:
as §1

Assay [7] concerns THRa homodimer (NR concentration 90 nM). In a few lines:
as §1

The test system of assay [8] is VDR homodimer (NR concentration 270 nM). In a few lines: as §1

As to CCTGTTAGGTCATGGTCAGCTAATCTACAGTATG, the PBM binding z-score in assay [1] stood at 3.36; in assay [2], 4.05; in assay [3], 4.61; in assay [4], 2; in assay [5], 2.89; in assay [6], 3.73. For the same sequence, the PBM binding z-score in assay [7] was 2.91; in assay [8] it was 0.791.
Take ATACCAAGGTGATCGTGAGGTCCTTGATACTAAC: the PBM binding z-score was 0.337 in assay [1]; 0.376 in assay [2]; 0.386 in assay [3]; 0.0286 in assay [4]; 0.487 in assay [5]; 1.94 in assay [6]. In addition, the PBM binding z-score is 0.903 in assay [7] and 0.291 in assay [8].
As for CGTCCAAGGTCATAGGAGGTCAGTGAAGACAGAT, the PBM binding z-score in assay [1] was 5.19; in assay [2], 6.63; in assay [3], 7.12; in assay [4], 3.93; in assay [5] it was 6.4; in assay [6] it was 5.42. Also, the PBM binding z-score in assay [7] came to 3.01; in assay [8], 4.13.
GCGACTGGGGCAAAGCAGGTTTCCATAAGGTTGG: the PBM binding z-score in assay [1] was -0.0206; in assay [2], -0.174; in assay [3], -0.133; in assay [4] it was 0.157; in assay [5], -0.342; in assay [6] it was 1.21. Also, the values for the PBM binding z-score in assay [7] and in assay [8] were -0.028 and -0.34, respectively.
Consider TATAGTTGGTCACGGAGGTCACACACGACGGGTA, for which the PBM binding z-score is 4.58 in assay [1]; 4.81 in assay [2]; 4.72 in assay [3]; -0.131 in assay [4]; 5.16 in assay [5]; 3.9 in assay [6]. Also, the PBM binding z-score was 2.69 in assay [7] and 2.85 in assay [8].
As for TCATATATGTAAACAGGTGAAAGTCCGTAAGTTA, the PBM binding z-score stood at 0.609 in assay [1]; 0.551 in assay [2]; 0.376 in assay [3]; 1.85 in assay [4]; 0.989 in assay [5]; 0.84 in assay [6]. Also, the values for the PBM binding z-score in assay [7] and in assay [8] were 0.27 and 0.413, respectively.
As to CCTTACGGGTCACGCCAGGTTATAGCATCGGAGT, the PBM binding z-score in assay [1] came to 3.89; in assay [2] it was 5.65; in assay [3], 5.54; in assay [4], 1.75; in assay [5], 6.22; in assay [6], 5.03. Further, the PBM binding z-score in assay [7] stood at 0.956; in assay [8], 0.985.
For CGTCCAAGGTCATAGTAGGTCAGTGAAGACAGAT, the PBM binding z-score in assay [1] stood at 4.63; in assay [2] it was 6.11; in assay [3], 6.44; in assay [4], 4.14; in assay [5], 6.11; in assay [6], 4.94. Moreover, the PBM binding z-score in assay [7] stood at 2.97; in assay [8] it was 3.93.
Consider GGAACGAGGGCAAGGTTGATAGCATCTGTCGACG, for which the PBM binding z-score in assay [1] was 1.67; in assay [2], 1.67; in assay [3] it was 1.88; in assay [4], 1.72; in assay [5], 1.32; in assay [6] it was 1.45. The PBM binding z-score in assay [7] was determined as 0.156; in assay [8], 1.39.
Regarding CCCAGCAGGCCAATCTGGGTCACTCAAGGCTTGA, the PBM binding z-score was 2.53 in assay [1]; 1.29 in assay [2]; 1.5 in assay [3]; -0.496 in assay [4]; 0.923 in assay [5]; 3.73 in assay [6]. For the same sequence, the PBM binding z-score in assay [7] is 0.49; in assay [8], -0.172.
Take CCTTACGGGTCACGAGGATATAGCACGACGAGCG: the PBM binding z-score turned out to be 3.37 in assay [1]; 5.53 in assay [2]; 5.26 in assay [3]; 0.944 in assay [4]; 6.1 in assay [5]; 3.16 in assay [6]. Besides, the results for the PBM binding z-score in assay [7] and in assay [8] were 0.656 and 0.89, respectively.
With ACTAGCAGGCCAAGTTTGGGTCATTCAAACAAAG, the PBM binding z-score was 2.24 in assay [1]; 2.22 in assay [2]; 1.29 in assay [3]; -0.125 in assay [4]; 0.803 in assay [5]; 2.55 in assay [6]. The PBM binding z-score in assay [7] was 0.849; in assay [8] it was 0.69.
For the sequence TCTTGTAGATCAATAGCGGTTAAGAAAGTGCGCT, the PBM binding z-score in assay [1] was -0.0533; in assay [2], 0.105; in assay [3], -0.0407; in assay [4], 0.457; in assay [5], 0.288; in assay [6], 0.011. Also, the PBM binding z-score was -0.478 in assay [7] and 0.0262 in assay [8].
As for TCATATAAGTAAATGCTAGGTGAAAGTCCGATCT, the PBM binding z-score amounted to 0.289 in assay [1]; 0.478 in assay [2]; 0.348 in assay [3]; 2 in assay [4]; 0.855 in assay [5]; 0.92 in assay [6]. Also, the results for the PBM binding z-score in assay [7] and in assay [8] were 0.526 and 0.559, respectively.
As to ATCGAAAGGACGACGAGGTGAGTATACACCGTTT, the PBM binding z-score in assay [1] was 0.685; in assay [2] it was 1.09; in assay [3], 1.42; in assay [4], -0.192; in assay [5] it was 0.371; in assay [6] it was 1.42. In addition, the PBM binding z-score in assay [7] was 0.601; in assay [8], 0.0497.
For the sequence AGAATGAGGTTAAGCTCAGGGAAACAGAATACAT, the PBM binding z-score in assay [1] was 0.601; in assay [2], 2.43; in assay [3] it was 1.72; in assay [4], 1.26; in assay [5], 2.59; in assay [6] it was 2.67. In addition, the results for the PBM binding z-score in assay [7] and in assay [8] were 0.503 and -0.00367, respectively.
For ATCTATAGGTAAAAGTTCAGTGAATCCCGAGGAT, the PBM binding z-score is 2.32 in assay [1]; 1.92 in assay [2]; 2.03 in assay [3]; 0.768 in assay [4]; 1.99 in assay [5]; 0.789 in assay [6]. The PBM binding z-score in assay [7] is -0.138; in assay [8], 1.46.
